Hit rate of the full screen: of about 5,500 compounds, about 2,000 (36%) were called active. Not shown: some 18% with an inconclusive outcome. No stated cut-off is given here; in the data, active means normalized growth mostly below about 0.91 (no sharp cut-off); inconclusive means no clear call, values can overlap the other calls; inactive means mostly above about 0.92. This is one part of the list.
Assay: chemical genetic growth profiling, strain panel (AID 1159580);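 further: tested at 20 µM; growth read once vehicle control cultures reached saturation at 30 °C; 1 = growth at the plate median or of vehicle wells; lower values mean less growth of the strain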
Conditions: growth OD

Measured: normalized growth

CN1C[C@H](C(=O)N[C@]2(C)O[C@@]3(O)[C@@H]4CCCN4C(=O)[C@H](Cc4ccccc4)N3C2=O)C[C@@H]2c3cccc4[nH]cc(c34)C[C@H]21
active: S. cerevisiae deletion strains, locus YLR418C, strain cdc73, hits give low values 0.803
inactive: S. cerevisiae deletion strains, locus YKL009W, strain mrt4, hits give low values 0.97 | S. cerevisiae deletion strains, locus YKL068W, hits give low values 0.989 | S. cerevisiae deletion strains, locus YKL085W, strain MDH1 (second series), hits give low values 0.987 | S. cerevisiae deletion strains, locus YKL085W, strain MDH1, hits give low values 0.987 | S. cerevisiae deletion strains, locus YKL160W, strain elf1, hits give low values 0.928 | S. cerevisiae deletion strains, locus YKL190W, strain CNB1, hits give low values 0.992 | S. cerevisiae deletion strains, locus YKR001C, strain vps1, hits give low values 1 | S. cerevisiae deletion strains, locus YKR026C, strain gcn3, hits give low values 0.996 | S. cerevisiae deletion strains, locus YKR091W, strain srl3, hits give low values 0.983 | S. cerevisiae deletion strains, locus YLL001W, strain dnm1, hits give low values 0.92 | S. cerevisiae deletion strains, locus YLL026W, hits give low values 0.988 | S. cerevisiae deletion strains, locus YLL041C, strain sdh2, hits give low values 0.997 | S. cerevisiae deletion strains, locus YLR027C, strain aat2, hits give low values 0.992 | S. cerevisiae deletion strains, locus YLR039C, strain RIC1, hits give low values 1.06 | S. cerevisiae deletion strains, locus YLR058C, strain SHM2, hits give low values 0.957 | S. cerevisiae deletion strains, locus YLR102C, strain apc9, hits give low values 0.974 | S. cerevisiae deletion strains, locus YLR113W, strain HOG1, hits give low values 1.07 | S. cerevisiae deletion strains, locus YLR221C, strain rsa3, hits give low values 0.997 | S. cerevisiae deletion strains, locus YLR258W, strain gsy2, hits give low values 1.01 | S. cerevisiae deletion strains, locus YLR262C, strain YPT6 (second series), hits give low values 0.973 | S. cerevisiae deletion strains, locus YLR262C, strain YPT6, hits give low values 1.06 | S. cerevisiae deletion strains, locus YLR268W, strain sec22, hits give low values 0.973 | S. cerevisiae deletion strains, locus YLR320W, strain mms22, hits give low values 0.969 | S. cerevisiae deletion strains, locus YLR330W, strain CHS5, hits give low values 0.984 | S. cerevisiae deletion strains, locus YLR342W, strain FKS1 (second series), hits give low values 0.906 | S. cerevisiae deletion strains, locus YLR342W, strain FKS1, hits give low values 1.01 | S. cerevisiae deletion strains, locus YLR357W, strain rsc2, hits give low values 0.957 | S. cerevisiae deletion strains, locus YLR370C, strain arc18, hits give low values 0.987 | S. cerevisiae deletion strains, locus YLR371W, strain rom2, hits give low values 0.974 | S. cerevisiae deletion strains, locus YLR384C, strain iki3, hits give low values 1.01 | S. cerevisiae deletion strains, locus YML016C, strain PPZ1, hits give low values 0.979 | S. cerevisiae deletion strains, locus YML032C, strain rad52, hits give low values 0.979 | S. cerevisiae deletion strains, locus YML120C, strain ndi1, hits give low values 0.95 | S. cerevisiae deletion strains, locus YML124C, strain tub3, hits give low values 0.982 | S. cerevisiae deletion strains, locus YMR058W, strain fet3, hits give low values 0.965 | S. cerevisiae deletion strains, locus YMR078C, strain ctf18, hits give low values 0.963 | S. cerevisiae deletion strains, locus YMR125W, strain sto1, hits give low values 0.921 | S. cerevisiae deletion strains, locus YMR129W, hits give low values 0.989 | S. cerevisiae deletion strains, locus YMR205C, strain PFK2, hits give low values 0.946 | S. cerevisiae deletion strains, locus YMR223W, strain ubp8, hits give low values 0.941 | S. cerevisiae deletion strains, locus YMR231W, strain pep5, hits give low values 1.01 | S. cerevisiae deletion strains, locus YMR263W, strain SAP30, hits give low values 0.959 | S. cerevisiae deletion strains, locus YMR307W, strain GAS1, hits give low values 0.821 | S. cerevisiae deletion strains, locus YNL067W, strain RPL9B, hits give low values 0.961 | S. cerevisiae deletion strains, locus YNL071W, strain lat1, hits give low values 0.994 | S. cerevisiae deletion strains, locus YNL128W, strain TEP1, hits give low values 0.96 | S. cerevisiae deletion strains, locus YNL153C, strain GIM3, hits give low values 0.965 | S. cerevisiae deletion strains, locus YNL183C, strain NPR1, hits give low values 0.98 | S. cerevisiae deletion strains, locus YNL209W, strain ssb2, hits give low values 0.981 | S. cerevisiae deletion strains, locus YNL233W, strain BNI4, hits give low values 0.933 | S. cerevisiae deletion strains, locus YNL248C, strain rpa49, hits give low values 0.933 | S. cerevisiae deletion strains, locus YNL250W, strain rad50, hits give low values 0.984 | S. cerevisiae deletion strains, locus YNL271C, strain bni1, hits give low values 0.974 | S. cerevisiae deletion strains, locus YNL298W, strain CLA4, hits give low values 0.985 | S. cerevisiae deletion strains, locus YNL307C, strain MCK1, hits give low values 0.967 | S. cerevisiae deletion strains, locus YNL322C, strain KRE1 (second series), hits give low values 0.989 | S. cerevisiae deletion strains, locus YNL322C, strain KRE1, hits give low values 0.996 | S. cerevisiae deletion strains, locus YNR049C, strain mso1, hits give low values 0.983 | S. cerevisiae deletion strains, locus YNR052C, strain pop2, hits give low values 0.972 | S. cerevisiae deletion strains, locus YOL006C, strain TOP1, hits give low values 0.79 | S. cerevisiae deletion strains, locus YOL012C, strain htz1 0.956 | S. cerevisiae deletion strains, locus YOL147C, strain pex11, hits give low values 0.975 | S. cerevisiae deletion strains, locus YOR001W, strain rrp6, hits give low values 1.05 | S. cerevisiae deletion strains, locus YOR061W, strain CKA2, hits give low values 0.986 | S. cerevisiae deletion strains, locus YOR069W, strain VPS5, hits give low values 0.989 | S. cerevisiae deletion strains, locus YOR070C, strain gyp1, hits give low values 1 | S. cerevisiae deletion strains, locus YOR080W, strain dia2, hits give low values 0.996 | S. cerevisiae deletion strains, locus YOR083W, strain WHI5, hits give low values 0.931 | S. cerevisiae deletion strains, locus YOR106W, strain vam3, hits give low values 0.914 | S. cerevisiae deletion strains, locus YOR136W, strain idh2, hits give low values 0.977 | S. cerevisiae deletion strains, locus YOR144C, strain elg1, hits give low values 0.985 | S. cerevisiae deletion strains, locus YOR184W, strain ser1, hits give low values 0.943 | S. cerevisiae deletion strains, locus YOR231W, strain MKK1, hits give low values 1.05 | S. cerevisiae deletion strains, locus YOR265W, strain rbl2, hits give low values 0.994 | S. cerevisiae deletion strains, locus YOR270C, strain vph1, hits give low values 0.909 | S. cerevisiae deletion strains, locus YOR290C, strain snf2, hits give low values 0.962 | S. cerevisiae deletion strains, locus YOR316C, strain cot1, hits give low values 0.971 | S. cerevisiae deletion strains, locus YPL051W, strain arl3, hits give low values 0.992 | S. cerevisiae deletion strains, locus YPL055C, strain LGE1, hits give low values 0.91 | S. cerevisiae deletion strains, locus YPL078C, strain atp4, hits give low values 0.926 | S. cerevisiae deletion strains, locus YPL106C, strain sse1, hits give low values 0.967 | S. cerevisiae deletion strains, locus YPL240C, strain hsp82, hits give low values 0.989 | S. cerevisiae deletion strains, locus YPL241C, strain CIN2, hits give low values 0.993 | S. cerevisiae deletion strains, locus YPL256C, strain CLN2, hits give low values 1.03 | S. cerevisiae deletion strains, locus YPR119W, strain clb2, hits give low values 0.967 | S. cerevisiae deletion strains, locus YPR141C, strain kar3, hits give low values 0.968 | S. cerevisiae deletion strains, locus YPR163C, strain tif3, hits give low values 0.989 | S. cerevisiae deletion strains, locus YPR167C, strain met16, hits give low values 0.969 | S. cerevisiae deletion strains, strain wtn01, hits give low values 0.965 | S. cerevisiae strains, strain wild type, hits give low values 0.986
